26 molecules from PubChem BioAssay can be followed below.

A number with no mark means an inactive call.
Also: test concentration not given here.

Test system in one assay: not listed separately
As to the kind of experiment: viability profiling in MM1S myeloma cells – cell-based, resazurin fluorescence, basal, 24 h, PK04 Diversity Set, profiling panel (AID 1174).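 Also: MM1S multiple myeloma cell line.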 The settings on record: higher = more signal, called active from +8 up or from −8 down. Background: The colour change of resazurin is a common sign of viable cells or microbes.
As to `CC1CC/C=C\[C@H]2OC34C=CCN(C(C)C)C(=O)[C@H]3N(CCCCCCO)C(=O)[C@@H]4C2C(=O)O1` (stereo partly specified), the z-score was 0.794. On to `CC1CC/C=C\[C@H]2OC34C=CCN(c5ccc(Cl)cc5)C(=O)[C@H]3N(CCCCCO)C(=O)[C@]4(C)C2C(=O)O1` (stereo partly specified), for which the z-score was 0.421. On the same count and under the same terms, for `COCCCNC(=O)[C@@]1(Sc2ccc(C)cc2)CC(=O)N(C2CCCCC2)[C@@H]1c1ccc(CO)cc1` the value was 0.0246. Regarding `[N-]=[N+]=Nc1ccccc1[C@H]1OC(c2ccc(OCCCO)cc2)=N[C@@]1(Cc1ccccc1)C(=O)N1CCCCC1`, the z-score is -3.61. Still for that read-out and setting: for `CC(C)OC(=O)C=C1C[C@@H](c2ccc(C(F)(F)F)cc2)O[C@@H](c2ccc(C(F)(F)F)cc2)O1` the value was 0.533; for `[N-]=[N+]=Nc1ccccc1[C@@H]1OC(c2ccc(OCCCO)cc2)=N[C@]1(Cc1ccccc1)C(=O)NCC(O)CO` (stereo partly specified), -0.53. The same measure, in the same setting: for `[N-]=[N+]=Nc1ccccc1C[C@]1(C(N)=O)N=C(c2ccc(OCCCO)cc2)O[C@H]1c1ccccc1N=[N+]=[N-]` the value was -1.55; for `C[C@@H]1NC(=O)[C@@]23C(=O)N[C@@H](Cc4ccccc4)C2[C@H](C)[C@@]2(C)O[C@H]2C3/C=C/C/C=C\CNC(=O)[C@@H]2CCCN2C1=O` (stereo partly specified), -0.737; for `COCCCNC(=O)[C@]1(CCS(=O)(=O)c2ccccc2)N=C(c2ccc(OCCCO)cc2)O[C@@H]1c1ccccc1N=[N+]=[N-]`, -0.458. On the same count and under the same terms, for `O=C1OCCC/C=C\[C@H]2OC34C=CCN(CCN5CCOCC5)C(=O)[C@H]3N(CCCCCCO)C(=O)[C@@H]4C12` (stereo partly specified) the value was 0.828.

The target of the next assay is Dihydroorotate dehydrogenase (quinone), mitochondrial (Plasmodium falciparum (isolate 3D7)) (UniProt Q08210). As to the kind of experiment: inhibition of P. falciparum DHODH – biochemical, C-terminal His tag, absorbance 600 nm, primary screen (AID 1175).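 Also: recombinant parasite enzyme with a five histidine tag at its C terminus.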 The settings on record: PfDHODH enzyme, DCIP absorbance 600 nm; higher = more signal, called active from +8 up or from −8 down.
Chain of Dihydroorotate dehydrogenase (quinone), mitochondrial (Plasmodium falciparum (isolate 3D7)) (Q08210 whole entry, looked up): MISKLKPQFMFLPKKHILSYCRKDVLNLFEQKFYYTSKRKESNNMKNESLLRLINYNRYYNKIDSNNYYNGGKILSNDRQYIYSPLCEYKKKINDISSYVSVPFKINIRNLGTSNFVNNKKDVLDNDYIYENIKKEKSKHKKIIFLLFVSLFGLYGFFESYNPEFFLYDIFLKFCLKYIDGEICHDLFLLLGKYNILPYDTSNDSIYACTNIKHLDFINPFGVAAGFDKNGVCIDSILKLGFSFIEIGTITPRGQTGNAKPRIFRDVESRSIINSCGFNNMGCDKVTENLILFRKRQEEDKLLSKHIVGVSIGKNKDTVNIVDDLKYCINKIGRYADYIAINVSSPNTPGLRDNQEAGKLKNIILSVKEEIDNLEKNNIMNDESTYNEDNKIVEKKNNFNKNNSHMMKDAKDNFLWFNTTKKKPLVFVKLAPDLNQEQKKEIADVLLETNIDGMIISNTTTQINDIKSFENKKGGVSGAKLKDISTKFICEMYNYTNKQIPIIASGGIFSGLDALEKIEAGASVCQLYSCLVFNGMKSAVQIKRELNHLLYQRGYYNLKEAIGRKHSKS
Take `[N-]=[N+]=NCc1ccccc1C[C@@]1(C(=O)N2CCCCC2)N=C(c2ccc(OCCCO)cc2)O[C@@H]1c1ccccc1`: the composite z-score is 1.53. With `O=C1O[C@@H](c2ccccc2)[C@@H](c2ccccc2)N2[C@@H](c3ccc(OCCO)cc3)[C@]3(C(=O)Nc4ccccc43)[C@@H](C(=O)O)[C@H]12`, the composite z-score was -1.09. The same measure, in the same setting: for `CC(CO)N1C(=O)[C@@H]2[C@H]3C(=O)OCC=C[C@H]3OC23C=CCN(C(C)(C)C)C(=O)[C@@H]13` (stereo partly specified) the value was -1.08; for `CN1C(=O)C2C=CC(C(O)c3cccc4ccccc34)N(N3CCCCC3)C2C1=O` (stereo unspecified), -0.0243; for `CN(C)C(=O)[C@]1(CCS(=O)(=O)c2ccccc2)N=C(c2ccc(OCCCO)cc2)O[C@@H]1c1ccccc1N=[N+]=[N-]`, 1.05. For `COC(=O)[C@@]1(Cc2ccc(F)cc2)[C@H]2c3cc(C(=O)N4CCCC4)n(CCc4ccc(O)c(O)c4)c3C[C@H]2CN1C(=O)c1ccccc1`, the composite z-score was -0.0926. On the same count and under the same terms, for `CN(C)CCCNC(=O)[C@@]1(c2ccc([N+](=O)[O-])cc2)CC(=O)N(CC23CC4CC(CC(C4)C2)C3)[C@@H]1c1ccc(CO)cc1I` the value was -0.173.

`Cc1cc(C)c(C(O)C2C=CC3C(=O)NC(=O)C3N2Nc2ccc(Cl)cc2Cl)c(C)c1` (stereo unspecified): the composite z-score is -0.0825.

With `COCCOC(=O)N1C(=O)[C@@]2(c3cc(C#CC4=CCCCC4)ccc31)[C@H](c1ccc(OCCO)cc1)N1[C@H](c3ccccc3)[C@H](c3ccccc3)OC(=O)[C@H]1[C@@H]2C(=O)N1CCN(c2ncccn2)CC1`, the composite z-score was -1.42. Still for that read-out and setting: for `C=CCC(OC(C)=O)[C@@H]1[C@@H](N(Cc2ccc(-c3ccccc3)cc2)C(=O)Cc2ccc(F)cc2)c2cc(OCCCO)ccc2N1C(=O)Cc1ccc(OC)cc1` (stereo partly specified) the value was -0.433; for `COC(=O)[C@@]1(Cc2ccc(OC)cc2)[C@H]2c3cc(C(=O)N(C)C)n(C[C@H](O)CO)c3C[C@H]2CN1C(=O)c1ccccc1`, -0.791; for `Cn1cccc1C(O)C1C=CC2C(=O)NC(=O)C2N1Nc1ccc(Cl)cc1Cl` (stereo unspecified), 0.121. The same measure, in the same setting: for `COc1ccc([Si](C)(C)[C@@H]2[C@@H](CC(=O)N(CCO)Cc3ccccc3)O[C@]3(C(=O)N(Cc4cccc(N5C(=O)c6cccc7cccc5c67)c4)c4ccccc43)[C@H]2C)cc1` the value was -1.29; for `Cc1ccc(S[C@]2(C(=O)NCC(F)(F)F)CC(=O)N(Cc3ccccc3C(F)(F)F)[C@@H]2c2ccc(CO)cc2I)cc1`, 0.196.

As to `CCOc1cc(C(O)C2C=CC3C(=O)N(c4ccccc4)C(=O)C3N2Nc2ccc(C#N)cc2)ccc1O` (stereo unspecified), the composite z-score is 0.45. The same measure, in the same setting: for `COCCOC(=O)N1C(=O)[C@@]2(c3ccccc31)[C@H](C(=O)N1CCN(c3ncccn3)CC1)[C@H]1C(=O)O[C@H](c3ccccc3)[C@H](c3ccccc3)N1[C@@H]2c1ccc(O)cc1` the value was -0.437.
